Consider six compounds from PubChem BioAssay (EPA / NIEHS).

Some compounds were tested as several samples or in several runs, with calls that do not always agree. Calls of active or inactive are those of the source. Rule for the calls: active = hit-call score of the fitted dose curve at least 0.9, where 1 is the maximum; inactive = score below 0.9.

Read-out in test [1]: Tumor necrosis factor receptor superfamily member 6 (Homo sapiens) (UniProt P25445)
In words: LTEA_HepaRG_FAS: Life Technologies and Expression Analysis (LTEA) Assay for Fas cell surface death receptor (FAS) using HepaRG (AID 2283447). To be noted: mRNA level, 48 h; actives raise or lower the signal. In outline:
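Differentiated HepaRG cells in serum-free induction medium were exposed 48 h to 8 half-log concentrations up to 100 uM in 0.5% DMSO, in duplicate. FAS mRNA was measured by qRT-PCR normalised to ACTB, GAPDH and POLR2A; bidirectional fit versus DMSO.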

Read-out in test [2]: Fatty acid synthase (Homo sapiens) (UniProt P49327)
Description: LTEA_HepaRG_FASN: Life Technologies and Expression Analysis (LTEA) Assay for Fatty Acid Synthase (FASN) using HepaRG (AID 2283448). To be noted: mRNA level, 48 h; actives raise or lower the signal. In outline:
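Transcript-level assay: HepaRG liver cells are treated for 48 h across an eight-point range topping at 100 uM, and FASN mRNA, normalized to three housekeeping genes, is compared with DMSO controls in both directions.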

Read-out in test [3]: Cyclin D2 (CCND2), CCND2 (gene 894)
In words: LTEA_HepaRG_CCND2: Life Technologies and Expression Analysis (LTEA) Assay for Cyclin D2 (CCND2) using HepaRG (AID 2283449).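 Note: CCND2 transcript measured by TaqMan qRT-PCR and normalised to three housekeeping genes.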 Particulars: mRNA level, 48 h; actives raise or lower the signal. In a few lines: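 Chemicals in 0.5% DMSO, eight half-log concentrations from 100 uM top, were applied in duplicate for 48 h to human HepaRG cells in serum-free induction medium. CCND2 mRNA by TaqMan qRT-PCR, normalised to ACTB/GAPDH/POLR2A; bidirectional fit versus DMSO.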

Read-out in test [4]: Cyclin Dependent Kinase Inhibitor 1A (CDKN1A), CDKN1A (gene 1026)
In words: LTEA_HepaRG_CDKN1A: Life Technologies and Expression Analysis (LTEA) Assay for Cyclin Dependent Kinase Inhibitor 1A (CDKN1A) using HepaRG (AID 2283450). To be noted: mRNA level, 48 h; actives raise or lower the signal. In outline:
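Differentiated human HepaRG cells, pre-cultured 48 h, were exposed in duplicate for 48 h in serum-free induction medium to eight half-log concentrations up to 100 uM (0.5% DMSO). CDKN1A mRNA was measured by qRT-PCR, normalized to ACTB/GAPDH/POLR2A, bidirectionally fitted versus DMSO.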

Read-out in test [5]: catalase (CAT), CAT (gene 847)
In words: LTEA_HepaRG_CAT: Life Technologies and Expression Analysis (LTEA) Assay for catalase (CAT) using HepaRG (AID 2283452). To be noted: mRNA level, 48 h; actives raise or lower the signal. In outline:
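HepaRG cells in serum-free induction medium, 0.5% DMSO vehicle, exposed 48 h in duplicate over 8 half-log concentrations from 100 uM. CAT mRNA measured by qRT-PCR, normalized to ACTB, GAPDH, POLR2A; bidirectional fit versus DMSO.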

Read-out in test [6]: flavin-containing dimethylaniline monooxygenases 3 (FMO3), FMO3 (gene 2328)
Description: LTEA_HepaRG_FMO3: Life Technologies and Expression Analysis (LTEA) Assay for flavin-containing dimethylaniline monooxygenases 3 (FMO3) using HepaRG (AID 2283453). To be noted: mRNA level, 48 h; actives raise or lower the signal. In outline:
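HepaRG, 48 h exposure, 8-pt half-log series from 100 uM, 0.5% DMSO vehicle, duplicates; FMO3 transcript by Fluidigm TaqMan qRT-PCR, housekeeping-normalized; gain/loss fit vs DMSO.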

Read-out in test [7]: Cytochrome P450 (CYP1A1), CYP1A1 (gene 1543)
In words: LTEA_HepaRG_CYP1A1: Life Technologies and Expression Analysis (LTEA) Assay for Cytochrome P450 (CYP1A1) using HepaRG (AID 2283454). Particulars: mRNA level, 48 h; actives raise or lower the signal. In outline:
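Differentiated HepaRG cells in serum-free induction medium were exposed in duplicate for 48 h to eight half-log concentrations up to 100 uM in 0.5% DMSO. CYP1A1 mRNA was quantified by TaqMan qRT-PCR, normalized to ACTB, GAPDH and POLR2A.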

Read-out in test [8]: CFLAR gene, CFLAR (gene 8837)
Description: LTEA_HepaRG_CFLAR: Life Technologies and Expression Analysis (LTEA) Assay for CFLAR gene using HepaRG (AID 2283455). Particulars: mRNA level, 48 h; actives raise or lower the signal. In outline:
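Differentiated HepaRG cells in serum-free induction medium were exposed 48 h in duplicate to eight half-log concentrations up to 100 uM in 0.5% DMSO; mRNA measured by TaqMan qRT-PCR, normalized to ACTB, GAPDH, POLR2A; bidirectional fitting versus DMSO.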

Read-out in test [9]: Forkhead box O1 (FOXO1), FOXO1 (gene 2308)
In words: LTEA_HepaRG_FOXO1: Life Technologies and Expression Analysis (LTEA) Assay for Forkhead box O1 (FOXO1) using HepaRG (AID 2283456). Particulars: mRNA level, 48 h; actives raise or lower the signal. In outline:
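Differentiated HepaRG cells, in serum-free induction medium with 0.5% DMSO, exposed 48 h in duplicate to 8-point half-log series from 100 uM. FOXO1 mRNA measured by TaqMan qRT-PCR, normalized to ACTB, GAPDH, POLR2A; bidirectional fit versus DMSO.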

Read-out in test [10]: growth arrest and DNA damage 45 (GADD45A), GADD45A (gene 1647)
In words: LTEA_HepaRG_GADD45A: Life Technologies and Expression Analysis (LTEA) Assay for growth arrest and DNA damage 45 (GADD45A) using HepaRG (AID 2283458). To be noted: mRNA level, 48 h; actives raise or lower the signal. In a few lines: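 Human HepaRG liver cells are treated in duplicate for 48 h with chemicals in 0.5% DMSO, highest concentration 100 uM. Expression is read by qRT-PCR and analyzed in both directions against vehicle.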

Read-out in test [11]: Forkhead box O3 (FOXO3), FOXO3 (gene 2309)
Description: LTEA_HepaRG_FOXO3: Life Technologies and Expression Analysis (LTEA) Assay for Forkhead box O3 (FOXO3) using HepaRG (AID 2283459). Particulars: mRNA level, 48 h; actives raise or lower the signal. In outline: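 Differentiated human HepaRG cells, 48 h post-plating, exposed in duplicate for 48 h in serum-free induction medium; 8-point half-log series from 100 uM in 0.5% DMSO. FOXO3 mRNA by TaqMan qRT-PCR, normalized to ACTB/GAPDH/POLR2A; bidirectional fit versus DMSO.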

Read-out in test [12]: ABC Transporter (ABCB1), ABCB1 (gene 5243)
Description: LTEA_HepaRG_ABCB1: Life Technologies and Expression Analysis (LTEA) Assay for ABC Transporter (ABCB1) using HepaRG (AID 2283460). Particulars: mRNA level, 48 h; actives raise or lower the signal. In outline: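 HepaRG cells exposed in duplicate for 48 h in serum-free induction medium to eight half-log concentrations up to 100 uM in 0.5% DMSO. ABCB1 mRNA quantified by qRT-PCR, normalised to ACTB, GAPDH and POLR2A; fitted bidirectionally versus DMSO.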

Read-out in test [13]: growth arrest and DNA damage 45 (GADD45B), GADD45B (gene 4616)
Description: LTEA_HepaRG_GADD45B: Life Technologies and Expression Analysis (LTEA) Assay for growth arrest and DNA damage 45 (GADD45B) using HepaRG (AID 2283461). To be noted: mRNA level, 48 h; actives raise or lower the signal. In outline: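 Differentiated HepaRG cells, plated 48 h then switched to serum-free induction medium, were exposed 48 h in duplicate to eight half-log concentrations from 100 uM in 0.5% DMSO; mRNA quantified by qRT-PCR, normalized to ACTB/GAPDH/POLR2A, bidirectional fit versus DMSO.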

Read-out in test [14]: ABC Transporter (ABCC3), ABCC3 (gene 8714)
In words: LTEA_HepaRG_ABCC3: Life Technologies and Expression Analysis (LTEA) Assay for ABC Transporter (ABCC3) using HepaRG (AID 2283462). Particulars: mRNA level, 48 h; actives raise or lower the signal. In a few lines: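 HepaRG cells in serum-free induction medium were exposed for 48 h in duplicate to 8-point half-log concentrations topping at 100 uM in 0.5% DMSO. ABCC3 mRNA was measured by qRT-PCR normalized to ACTB, GAPDH and POLR2A, with bidirectional fitting versus DMSO.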

Test [15] can be described thus: CEETOX_H295R_PROG: CeeTox H295R High-throughput Steroidogenesis Assay for Progesterone (PROG) (AID 2283442).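 For AC50: human H295R adrenal cells primed with 10 µM forskolin before dosing.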 To be noted: actives raise or lower the signal. In outline:
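H295R human adrenal cells were prestimulated with 10 uM forskolin for 48 h, then exposed to test chemical (0.1% DMSO final) for 48 h. Medium progesterone was MTBE-extracted and quantified by HPLC-MS/MS, with bidirectional fitting against DMSO.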

Read-out in test [16]: Cyclin D1 (CCND1), CCND1 (gene 595)
Description: LTEA_HepaRG_CCND1: Life Technologies and Expression Analysis (LTEA) Assay for Cyclin D1 (CCND1) using HepaRG (AID 2283451). Particulars: mRNA level, 48 h; actives raise or lower the signal. In a few lines:
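Differentiated human HepaRG cells in serum-free induction medium were exposed 48 h to eight half-log concentrations up to 100 uM in 0.5% DMSO; mRNA quantified by TaqMan qRT-PCR, normalized to ACTB, GAPDH, POLR2A, fitted bidirectionally versus DMSO.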

A short description of test [17]: CEETOX_H295R_TESTO: CeeTox H295R High-throughput Steroidogenesis Assay for Testosterone (TESTO) (AID 2283457). To be noted: actives raise or lower the signal. In outline:
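H295R human adrenal cells in DMEM/F12 with ITS+ and Nu-Serum, exposed to chemicals for 48 h. Testosterone in medium measured by MTBE extraction, reverse-phase HPLC-MS/MS; bidirectional fit versus DMSO baseline. MTT viability checked in same wells.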

Test [18] can be described thus: CEETOX_H295R_ESTRADIOL: CeeTox H295R High-throughput Steroidogenesis Assay for Estradiol (AID 2283440).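 Note: estradiol secreted into medium quantified by LC-MS/MS after dansyl derivatisation.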 To be noted: actives raise or lower the signal. In a few lines: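 H295R adrenocortical cells were prestimulated with 10 uM forskolin for 48 h, then exposed to test chemical in 0.1% DMSO for 48 h. Medium estradiol was extracted with MTBE, dansyl-derivatized and quantified by HPLC-MS/MS; bidirectional fit versus DMSO.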

Test [19] in a line: CEETOX_H295R_ESTRONE: CeeTox H295R High-throughput Steroidogenesis Assay for Estrone (AID 2283441).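 Note: estrone secreted into medium measured by LC-MS/MS after dansyl derivatization.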 Particulars: actives raise or lower the signal. In outline: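 H295R cells; 48 h forskolin (10 uM) prestimulation; 48 h compound exposure, 0.1% DMSO final. Medium estrone: MTBE extraction, dansyl derivatization, HPLC-MS/MS. Bidirectional fit vs DMSO.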

Fatty acid synthase (Homo sapiens), sequence (P49327 whole entry, looked up): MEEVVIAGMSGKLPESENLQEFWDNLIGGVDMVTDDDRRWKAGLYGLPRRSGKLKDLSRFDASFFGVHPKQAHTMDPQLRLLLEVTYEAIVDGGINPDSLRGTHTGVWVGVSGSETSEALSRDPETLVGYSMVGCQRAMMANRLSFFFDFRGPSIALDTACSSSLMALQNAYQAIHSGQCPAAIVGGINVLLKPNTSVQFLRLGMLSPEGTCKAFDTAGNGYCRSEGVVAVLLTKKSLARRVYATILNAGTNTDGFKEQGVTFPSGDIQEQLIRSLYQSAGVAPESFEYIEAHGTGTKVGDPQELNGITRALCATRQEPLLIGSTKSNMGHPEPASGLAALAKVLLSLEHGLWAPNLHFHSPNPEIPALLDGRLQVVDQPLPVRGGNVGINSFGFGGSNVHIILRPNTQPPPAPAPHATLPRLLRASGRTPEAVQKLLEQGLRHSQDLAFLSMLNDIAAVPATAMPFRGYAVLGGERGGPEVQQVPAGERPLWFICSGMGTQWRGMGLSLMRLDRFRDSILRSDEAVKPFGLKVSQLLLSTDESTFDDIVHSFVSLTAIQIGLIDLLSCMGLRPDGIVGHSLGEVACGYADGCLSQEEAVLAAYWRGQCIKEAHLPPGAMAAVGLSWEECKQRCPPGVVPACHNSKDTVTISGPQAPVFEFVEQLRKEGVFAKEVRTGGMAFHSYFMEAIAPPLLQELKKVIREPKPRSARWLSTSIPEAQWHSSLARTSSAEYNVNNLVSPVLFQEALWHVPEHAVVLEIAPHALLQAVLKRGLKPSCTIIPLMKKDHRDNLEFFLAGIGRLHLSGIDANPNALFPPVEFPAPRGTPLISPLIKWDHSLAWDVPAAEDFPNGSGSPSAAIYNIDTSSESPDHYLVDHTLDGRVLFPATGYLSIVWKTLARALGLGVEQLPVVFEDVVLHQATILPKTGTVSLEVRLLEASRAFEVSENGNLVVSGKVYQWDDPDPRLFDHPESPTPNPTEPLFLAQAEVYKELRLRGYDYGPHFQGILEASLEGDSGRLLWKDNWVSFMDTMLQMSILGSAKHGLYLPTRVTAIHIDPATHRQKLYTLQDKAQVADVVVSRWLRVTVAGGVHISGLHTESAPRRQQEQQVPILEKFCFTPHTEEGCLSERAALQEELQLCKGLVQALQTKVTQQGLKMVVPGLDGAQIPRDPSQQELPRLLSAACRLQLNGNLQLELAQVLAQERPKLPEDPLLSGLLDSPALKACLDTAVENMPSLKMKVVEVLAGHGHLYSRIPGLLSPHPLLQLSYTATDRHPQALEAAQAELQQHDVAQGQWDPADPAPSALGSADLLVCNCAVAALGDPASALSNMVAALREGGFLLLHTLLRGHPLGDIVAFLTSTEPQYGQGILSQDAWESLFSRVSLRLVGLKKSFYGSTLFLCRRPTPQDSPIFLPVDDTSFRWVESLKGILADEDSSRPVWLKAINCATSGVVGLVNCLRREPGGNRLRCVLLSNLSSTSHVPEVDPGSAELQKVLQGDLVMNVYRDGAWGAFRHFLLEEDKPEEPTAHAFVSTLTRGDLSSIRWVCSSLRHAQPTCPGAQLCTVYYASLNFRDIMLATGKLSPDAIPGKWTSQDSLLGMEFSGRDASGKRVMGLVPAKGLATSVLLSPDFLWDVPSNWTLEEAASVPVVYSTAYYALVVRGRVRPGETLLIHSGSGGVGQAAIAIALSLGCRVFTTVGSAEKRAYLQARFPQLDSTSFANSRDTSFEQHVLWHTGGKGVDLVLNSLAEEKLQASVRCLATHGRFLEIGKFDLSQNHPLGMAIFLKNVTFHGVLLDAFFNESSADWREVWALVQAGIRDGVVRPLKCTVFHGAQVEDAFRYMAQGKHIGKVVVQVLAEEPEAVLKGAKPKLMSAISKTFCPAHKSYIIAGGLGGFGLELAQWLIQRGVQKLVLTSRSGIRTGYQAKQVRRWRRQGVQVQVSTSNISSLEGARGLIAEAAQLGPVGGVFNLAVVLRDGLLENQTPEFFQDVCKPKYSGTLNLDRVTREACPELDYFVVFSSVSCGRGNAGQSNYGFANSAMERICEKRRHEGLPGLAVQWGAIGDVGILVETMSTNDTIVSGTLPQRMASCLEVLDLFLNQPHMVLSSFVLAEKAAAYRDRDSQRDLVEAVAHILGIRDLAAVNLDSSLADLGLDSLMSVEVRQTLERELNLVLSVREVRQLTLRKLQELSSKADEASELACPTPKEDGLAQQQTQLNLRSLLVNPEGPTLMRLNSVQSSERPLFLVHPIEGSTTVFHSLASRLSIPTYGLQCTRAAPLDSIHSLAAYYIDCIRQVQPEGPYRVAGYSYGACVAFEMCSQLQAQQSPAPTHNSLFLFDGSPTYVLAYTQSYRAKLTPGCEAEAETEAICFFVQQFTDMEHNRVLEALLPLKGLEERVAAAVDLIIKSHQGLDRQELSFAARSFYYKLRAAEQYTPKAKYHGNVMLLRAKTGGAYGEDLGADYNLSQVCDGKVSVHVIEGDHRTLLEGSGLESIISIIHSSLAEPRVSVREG

Usually AC50 stands for the midpoint of the concentration-response curve, whichever way the signal moves. `CCOCN(C(=O)CCl)c1c(C)cccc1CC`: the result in [1], in test [3], in test [4], in test [8], in test [9] and in test [10] was inactive. Besides, the outcome in test [11], in [12] and in test [14] was inactive. For the same compound, the AC50 in test [2] was 90.8 µM (active); in test [5], 80 µM (active); in test [6], 78.7 µM (active); in test [7], 50 µM (active); in test [13], 75.5 µM (active).
`O=C(O)C(F)(F)C(F)(F)C(F)(F)C(F)(F)C(F)(F)C(F)(F)C(F)(F)F`: the compound was called inactive in test [1], in test [2], in test [3], in [4], in test [5] and in test [6]. The compound was classed as inactive in test [7], in test [8], in test [9], in [10], in [11] and in test [12]. Further, the compound was called inactive in test [13]. For the same compound, the concentration at half-maximal activity (AC50) in [5] was 23.3 µM (active); in test [9], 50 µM (active).
`CCCN(CCC)c1c([N+](=O)[O-])cc(C(F)(F)F)cc1[N+](=O)[O-]`: the compound was called inactive in test [15], in test [1], in test [2], in [3], in test [4] and in test [16]. Further, the call in [5], in test [6], in [8], in test [9], in test [17] and in test [10] was inactive. In addition, the compound was called inactive in test [11], in [12] and in test [13]. The AC50 in test [7] is 50 µM (active).
In the case of `CNC(=O)Oc1cccc(N=CN(C)C)c1`, the compound was classed as inactive in test [18], in test [19], in test [1], in test [2], in test [3] and in test [4]. The result in test [5], in test [6], in [8], in test [9], in test [10] and in test [11] was inactive. Besides, the compound was classed as inactive in test [12] and in test [13]. Also, the AC50 in test [15] is 35.9 µM (active); in [7], 50.2 µM (active).
In the case of `CCOC1Oc2ccc(OS(C)(=O)=O)cc2C1(C)C` (stereo not given), the call in [1], in test [2], in [3], in test [8], in test [11] and in test [13] was inactive. Also, the AC50 in test [4] was 87.1 µM (active); in test [5], 74.1 µM (active); in test [6] it was 78.3 µM (active); in [7], 50 µM (active); in test [9], 50 µM (active); in test [10], 89.7 µM (active). Further, the AC50 in [12] was 35.2 µM (active).
For `COP(=S)(OC)Oc1ccc([N+](=O)[O-])cc1`, the compound was classed as inactive in [18], in test [19], in test [1], in test [2], in test [3] and in [4]. Further, the outcome in test [5], in test [6], in [8], in test [9], in test [10] and in test [11] was inactive. In addition, the outcome in test [12] and in test [13] was inactive. Moreover, the AC50 was 9.85 µM (active) in test [15] and 44.2 µM (active) in [7].
